Source: PubChem BioAssay (National Center for Advancing Translational Sciences (NCATS))
Compounds with a hit are over-represented: about 4% of the library has one in this group of screens.
GRP78 ERSR act = induces the endoplasmic reticulum stress response in human glioma cells; Potency, µM, usual class: activators; U87-MG GRP78 promoter luciferase reporter, 16 h; actives 0.02% (n = 420,000); active = well fitted activation curve with a large enough effect; note: series mostly up to about 76 µM; nearly all actives have a fitted effect of over 35% in size
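Stably transfected U87-MG human glioma cells carrying a GRP78-based luminescent sensor were seeded at 1000 cells/well, pin-dosed with compounds and incubated 16 h. Luciferase reagent was then added, and end-point luminescence was read after 10 min at room temperature.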
D1 potentiator = human D1 dopamine receptor positive modulation | P21728 | HEK293 TREx D1 cells, calcium flux, dopamine EC20 potentiation | potentiation, % at 10 µM | actives 0.036% (n = 360,000) | AID 504651; in the data active = potentiation above about 30%
TRHR agonist = TRH receptor (human) agonism; AID 493084; TRHR cells, calcium flux fluo-8, FDSS agonist mode; actives 0.18% (n = 360,000); activation, % at 2 µM; P34981
Target sequence (P34981 whole entry, looked up): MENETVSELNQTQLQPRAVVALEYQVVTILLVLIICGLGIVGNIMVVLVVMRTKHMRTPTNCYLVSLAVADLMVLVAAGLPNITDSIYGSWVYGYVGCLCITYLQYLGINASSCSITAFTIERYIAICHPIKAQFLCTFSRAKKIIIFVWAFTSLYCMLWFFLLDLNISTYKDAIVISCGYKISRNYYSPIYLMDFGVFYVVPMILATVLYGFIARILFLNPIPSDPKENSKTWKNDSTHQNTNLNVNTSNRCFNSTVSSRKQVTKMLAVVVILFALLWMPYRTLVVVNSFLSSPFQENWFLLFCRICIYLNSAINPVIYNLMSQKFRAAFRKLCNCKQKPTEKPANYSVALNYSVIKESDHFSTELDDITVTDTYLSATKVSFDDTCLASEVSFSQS
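Fluo-8-loaded TRHR cells; 10 s baseline, compound added, kinetic Ca2+ fluorescence read 1/s, agonist mode.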
TRHR enhancer = allosteric enhancers of human TRH receptor; enhancement, % at 2 µM; TRHR cells, fluo-8 calcium fluorescence, EC20 TRH enhancement; AID 493056; actives 0.66% (n = 360,000); in the data active = enhancement above about 30%
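Enhancer read-out: after compound pinning and an initial kinetic agonist-mode read, an EC20 of TRH (10 nM final) was injected and fluo-8 calcium signal (Ex 480/Em 530) followed at 1 s/cycle for 100 cycles in TRHR-expressing cells.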
D1 ag = human D1 receptor agonism | HEK293 T-REx D1 cells, calcium flux, agonist mode | activation, % at 2 µM | actives 1% (n = 360,000)
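Inducible HEK293 T-REx D1 cells, force-coupled to calcium signalling, were plated at 4000 cells/well with tetracycline and held overnight at 30 C. After no-wash calcium dye loading, compound-evoked calcium rise over 180 s flagged agonists.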
D1 antagonist = antagonists of human D1 dopamine receptor; P21728; HEK293 TREx D1 cells, calcium flux, dopamine EC80; stronger effect = lower value; AID 504652; activity change, negative = inhibition, % at 10 µM; actives 3.2% (n = 360,000); in the data active = activity change below about -30%
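Cells carrying a force-coupled, tetracycline-inducible human D1 receptor report calcium flux. Each well gets a 10 s baseline, compound with 180 s monitoring, then an EC80 dopamine stimulus with a second 180 s kinetic read.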
Of the large screens only hits and unclear results are named; the others gave an inactive call. Cut-off read from the data, not from the text of the source, unless noted: active = activation above about 30%; inactive = the rest.

O=C1CCC2c3[nH]c4ccccc4c3CCN12 (stereo unspecified)	none (no result: D1 potentiator, TRHR agonist, TRHR enhancer, D1 ag, D1 antagonist)
O=C(O)c1ccc(C[n+]2c(-c3ccccc3)csc2Nc2ccccc2)cc1	none
Fc1ccc(-c2cc(-c3nc(-c4cccc(Cl)c4)no3)[nH]n2)cc1	none
CCOC(=O)c1c(CSC(=N)N)n(-c2ccc(Br)cc2)c2cc(Br)c(OC(C)=O)cc12	D1 ag 40.4
Cc1ccccc1C(=O)Nc1ccc(C(=O)NNC(=O)CCCOc2ccc(Cl)cc2Cl)cc1	D1 antagonist -39
CC1=C(OC(=O)c2ccccc2)C(C)(C)C(c2ccccc2)OC1=O (stereo unspecified)	D1 antagonist -38.5
Cc1ccc(C#CC2C=CC(Oc3ccc4c(c3)OCO4)C(CO)O2)c(C)c1 (stereo unspecified)	none (no result: D1 potentiator, TRHR agonist, TRHR enhancer, D1 ag, D1 antagonist)
COc1ccc(OC)c(CNc2nc3ccccc3n2CCN2CCCCC2)c1	none
COc1ccc(Cn2c(C3CCCCC3)nc3c(c(=O)c4ccccc4n3C)c2=O)cc1	D1 ag 42
C=Cc1ccc(CN2C(=O)N(c3cccc(Cl)c3)S(=O)(=O)c3ccccc32)cc1	D1 antagonist -92.0
O=C(COc1ncnc2sccc12)NC1CCS(=O)(=O)C1 (stereo unspecified)	none
Cc1cc(C)cc(OCC(=O)OCC(=O)c2cc(C)n(C3CC3)c2C)c1	D1 antagonist -30
Nc1ccc2nc3c(=O)n(CCc4ccccc4)c(=O)[nH]c3nc2c1	TRHR agonist 164, TRHR enhancer 58, D1 ag 435
CCOC(=O)c1ccc(N/C=C\C(=O)c2cccc(OC)c2)cc1	D1 antagonist -46
CCSC1=N/C(=C\c2ccccc2)C(=O)N1c1ccc(OC)cc1	none
CCCOc1ccc(S(=O)(=O)NCc2ccc(OC)cc2)cc1	D1 antagonist -43.9
Cc1c(C(=O)NCC2(N3CCOCC3)CCCCCC2)cnn1-c1nccc(-c2ccccc2F)n1	none (no result: D1 potentiator, TRHR agonist, TRHR enhancer, D1 ag, D1 antagonist)
COc1ccc(CNC(=O)Cc2csc(Nc3nc(=S)[nH]c4ccccc34)n2)cc1	none
SCc1nc2ccccc2[nH]1	none (no result: D1 potentiator, TRHR agonist, TRHR enhancer, D1 ag, D1 antagonist)
COc1ccc(OC)c(Nc2nc(-c3cccs3)cs2)c1	none
O=C(CN(c1cccc(C(F)(F)F)c1)S(=O)(=O)c1ccc(Cl)c([N+](=O)[O-])c1)NCc1ccccc1Cl	none
Cc1ccc(OCc2cc(C(=O)NC3CCOC3)no2)cc1C (stereo unspecified)	none
COc1ccc(/C=N/NC(=O)c2ccccc2O)cc1CN1CCOCC1	GRP78 ERSR act inconclusive, D1 antagonist -33.3
CCCCC(CC)c1nnc(NC(=O)c2cccs2)s1 (stereo unspecified)	none
CCOC(=O)c1ccc(NC(=O)Cn2cc3c(n2)CCC(C)C3)cc1 (stereo unspecified)	D1 antagonist -30
Cc1cc(C)n(CCN(C)c2nc3nonc3nc2N2CCCCC2)n1	none
CCOC(=O)c1sc(=S)n(Cc2ccccc2)c1C	D1 antagonist -30.6
COc1ccc(N(C(=O)c2ccccc2C)S(=O)(=O)c2ccc3c(c2)n(C)c(=O)n3C)cc1	none
COc1ccccc1CNC(=O)c1cnc(N(C)C)nc1	none (no result: GRP78 ERSR act)
CCCCn1c(N)c(N(CC(C)C)C(=O)c2ccc(-c3ccc(C(C)=O)cc3)o2)c(=O)[nH]c1=O	none
CCC1CCCCN1Cc1cn2c(-c3ccc(Br)cc3)nnc2s1 (stereo unspecified)	D1 antagonist -32.0
COc1cc(/C=N/NC(=O)CCN2CCCCC2)ccc1O	TRHR enhancer 34
CN(CC(=O)Nc1ccccc1Cl)C(=O)c1ccc(-c2cccc(C(F)(F)F)c2)o1	none
CC[n+]1c(/C=C/C=C2/N(C)c3ccccc3C2(C)C)sc2ccccc21	none (no result: D1 potentiator, TRHR agonist, TRHR enhancer, D1 ag, D1 antagonist)
O=C(Nc1ccc(Br)cc1Cl)c1ccc2c(=O)n3c(nc2c1)CCC3	none
O=C(O)c1ccc(S(=O)(=O)c2ccc3c(c2)C(=O)N(NC(=O)c2ccc(O)cc2)C3=O)cc1	none
CN(C)S(=O)(=O)c1cc(NC(=O)COC(=O)CCSc2ccc(Cl)cc2)ccc1Cl	D1 antagonist -43
O=C(Cc1csc(Nc2nc(=S)[nH]c3ccccc23)n1)NCCCN1CCN(c2ccccc2F)CC1	D1 antagonist -85.6
Cc1ccc(S(=O)(=O)c2cc3c(=O)n4ccccc4nc3n(Cc3ccco3)c2=N)cc1	D1 antagonist -32
Cc1ccc(NC(=O)CSc2nc3nc(C)cc(C)c3c(=O)[nH]2)cc1	none
O=C(Nc1nc2ccccc2n1CCN1CCCC1)C1CCCCC1	D1 antagonist -30
NC(=O)CC(NC(=O)Cc1cccc2ccccc12)c1ccc(NCc2ccccc2)c([N+](=O)[O-])c1 (stereo unspecified)	D1 antagonist -31
Cc1ccc(C(=O)N2CCC(C(=O)NC3CCCCCC3)CC2)cc1	none
COc1ccc(NC(=O)c2cccc(N3C(=O)C4C5C=CC(C5)C4C3=O)c2)c(OC)c1 (stereo unspecified)	none
Nc1ncc(O)c(N)n1	none (no result: D1 potentiator, TRHR agonist, TRHR enhancer, D1 ag, D1 antagonist)
CN(NC(=O)Nc1ccc(Cl)cc1)c1c(Cl)c(Cl)nn1C	D1 antagonist -40
N#Cc1sc2nc(-c3cccs3)cc(-c3ccc(Cl)cc3)c2c1N	D1 antagonist -32
O=C(O)/C=C/C(=O)Nc1ccc(Oc2ccccc2)cc1	none
CCOc1ccc(Oc2cc(N)cc([N+](=O)[O-])c2)cc1	none
Cc1cc(C)cc(NC(=O)c2cnn(-c3ccc(C)c(C)c3)c2C2CCNCC2)c1	none
COc1cccc(NC(=O)CN2C(=O)NC3(CCCc4ccccc43)C2=O)c1 (stereo unspecified)	none
Cc1ccc(S(=O)(=O)NC(=O)COc2cc(C)ccc2C(C)C)cc1	D1 antagonist -44.5
Cc1nc(-c2ccccc2)sc1C1(C)CC(c2c(Cl)cccc2Cl)=NO1 (stereo unspecified)	none
Cc1cc(C(=O)NCc2ccccc2Cl)c2ccccc2n1	D1 antagonist -62.5
C[N+]1(CC(=O)c2ccc(Br)cc2)CCOCC1	none (no result: D1 potentiator, TRHR agonist, TRHR enhancer, D1 ag, D1 antagonist)
CC1CCC2C(=O)N3C(CCC(C)[C@H]3c3cccc(N4CCCC4=O)c3)C(=O)N2C1c1cccc(N2CCCC2=O)c1 (stereo partly specified)	none (no result: D1 potentiator, TRHR agonist, TRHR enhancer, D1 ag, D1 antagonist)
CCOC(=O)c1ccc(NC(=S)N2CCCC(C)C2)cc1 (stereo unspecified)	none (no result: D1 antagonist)
NCC(=O)c1c[nH]c2ccccc12	none (no result: D1 potentiator, TRHR agonist, TRHR enhancer, D1 ag, D1 antagonist)
